Assay outcomes as filed in PubChem.
Shown is part of a subset that was picked to be rich in hits.
mHTT-CaM PPI inh = mutant huntingtin-calmodulin interaction inhibitors – biochemical, AlphaScreen, primary screen; P42858; AlphaScreen His-mHTT/GST-CaM binding, luminescence; inhibition, % at 15 µM; 3.6% of 190,000 active
Pf apPOL inh = Pf-apPOL inhibitors, biochemical, fluorescence | inhibition, % at 10 µM | AID 1794808, 2022 | Plasmodium falciparum apicoplast DNA polymerase (apPOL) | 0.25% of 210,000 active | Recombinant Pf-apPOL, molecular beacon fluorescence, 1.5 h
Hits are given with their value; 0 = inactive; - = not tested or not shown. No stated cut-off is given here; in the data, active means inhibition above about 50%; inactive means the rest.

SMILES | mHTT-CaM PPI inh | Pf apPOL inh
CC1(C)CC(=O)C2=C(C1)OC(N)=C(C#N)C2c1cn(-c2ccccc2)nc1-c1ccccc1 (centres undefined) | 76.5 | 0
CC1(C)CC(=O)C2=C(C1)N=C1c3ccccc3C(=O)C1C2c1cccc(Br)c1 (centres undefined) | 61 | 0
CC(=O)Nc1ccc(SC[C@H](Cc2ccccc2)N2CCN(CCc3ccccc3)CCC2=O)cc1 | 100 | 0
CCCCCCN1C[C@H](n2cc(-c3ccc(F)cc3)nn2)[C@@H](O)C[C@@H]1c1ccc(OC)cc1 | 67.3 | 0
COc1cccc(C(=O)N2CCC(c3noc(-c4cccc(OC)c4)n3)CC2)c1 | 0 | 0
Cn1cc(C(=O)NCCc2c[nH]c3ccccc23)c2nn(-c3ccccc3)c(=O)c-2c1 | 0 | 0
COc1ccc(OC)c(NS(=O)(=O)c2cc3c(s2)CCN(C(=O)C2CC2)C3)c1 | 0 | 0
Cc1ccc(C(O)=C2C(=O)C(=O)N(C)C2c2ccc(Br)cc2)cc1 (centres undefined) | 0 | 0
Cc1cccc(NC(=O)Cc2nc(-c3ccccc3)n[nH]2)c1 | 0 | 0
O=C(C1CCCN(c2cnn(Cc3ccccc3)c(=O)c2)C1)N1CCCCC1 (centres undefined) | 0 | 0
C=CCN1C(=O)/C(=C/c2ccccc2O)SC1=Nc1ccccc1 | 0 | 0
O=C(Nc1ccc(N2CCCN(Cc3ccc(F)c(F)c3)C2=O)cc1)C1CC1 | 0 | 0
Cc1cc(C)cc(NC(=O)C(=O)NCc2ccc3c(c2)OCO3)c1 | 0 | 0
O=C(c1ccc(C(F)(F)F)cc1)N1CCC(n2c(-c3ccco3)nc3cccnc32)C1 (centres undefined) | 91 | 0
O=C(CCC1CCCN(C(=O)Nc2ccc(Cl)cc2)C1)NCc1cccc(F)c1 (centres undefined) | 0 | 0
O=C(C[C@H]1C(=O)N(c2ccc(Br)cc2)C[C@@H]1Cc1ccccc1)Nc1ccccc1 | 50.8 | 0
COc1ccc2c(c1)N1CCN(c3ccccc3OC)CC1C(C(=O)NC1CC1)C2 (centres undefined) | 58.7 | 0
O=C1OC(c2ccc(Oc3ccccc3)cc2)=C/C1=C\c1ccco1 | 78.0 | 0
O=C(O)c1ccc(NC2=CC(=NS(=O)(=O)c3ccc(Cl)cc3)c3ccccc3C2=O)cc1 | 82 | 0
C=CCn1c(C(=O)NCc2ccccn2)cc2sc(C)cc21 | 56 | 0
Cc1cccc(CS(=O)(=O)NCCC(O)C(C)(C)C)c1 (centres undefined) | 0 | 0
COc1ccc(Cl)cc1NC(=O)c1cc(S(=O)(=O)NCCc2ccccc2)ccc1F | 0 | 0
O=c1[nH]c2c(s1)C1c3ccccc3OC3CCCC(S2)C31 (centres undefined) | 52 | 0
Cc1cc(-c2nnc(NC(=O)c3ccc(S(=O)(=O)N(C)C)cc3)o2)c(C)o1 | 58.0 | 0
Cc1ccccc1OCc1ccc(-c2nc(C#N)c(NCc3cccnc3)o2)o1 | 54 | 0
SMILES | mHTT-CaM PPI inh | Pf apPOL inh
CC1(C)CC(n2c(SCCc3ccccc3)nc3ccccc3c2=O)CCO1 (centres undefined) | 0 | 0
COc1ccc(CC(C)(O)CNC(=O)C2CC=CCC2)cc1 (centres undefined) | 0 | 0
COc1ccc(-c2c3c(=O)n(C)c(=O)n(C)c3cn2-c2ccc(C)cc2C)cc1 | 0 | 0
COc1ccccc1CNc1nc(-c2ccccc2F)nc2ccccc12 | 0 | 0
OCC1OC(Nc2ccc(Br)cc2)C(O)C1O (centres undefined) | 0 | -
O=c1cc(-c2ccccc2Cl)oc2c(NS(=O)(=O)c3cc(Cl)cc(Cl)c3O)ccc(O)c12 | 96.6 | 0
CC(=O)N(C1=C(N2CCCC2)C(=O)c2ccccc2C1=O)c1cccc(Cl)c1 | 100 | 0
Nc1nc2ccccc2n1CCOc1ccc(Cl)cc1Cl | 75 | 0
CCCCN(C)C(=O)C1CCCN(c2ncc(-c3ccc(F)cc3)cn2)C1 (centres undefined) | 0 | 0
COc1ccc(Cl)cc1NC(=O)N1CCC2(CC1)Nc1ccccc1-n1cccc12 | 0 | 0
Cc1cc(S(=O)(=O)Cc2ccc(NC(=O)C(Cl)(Cl)Cl)cc2)c(C)cc1Cl | - | 0
COc1ccc(N2CCN(CC(O)COCC34CC5CC(CC(C5)C3)C4)CC2)cc1 (centres undefined) | 70 | 0
Cc1c(C(=O)N2CCC(c3nnc(C(C)C)o3)CC2)cnn1-c1ccccc1 | 0 | 0
COc1cc(C2CC(=O)Oc3c(C(C)C)ccc(C)c32)cc(OC)c1OC (centres undefined) | 0 | 0
COc1ccccc1OCC(=O)NCCN1CCOCC1 | 0 | 0
CCOc1ccc(N2C(=O)CC(N3CCN(c4ccc(F)cc4)CC3)C2=O)cc1 (centres undefined) | 0 | 0
CCNc1cc(N2CCC(CCC(=O)Nc3cc(C)ccc3OC)CC2)ncn1 | 55 | 0
O=C(c1ccc(-c2nc(-c3ccccc3)no2)cc1)N1CCCCC1 | 0 | 0
CC(=O)N1CC(C(=O)NCCc2ccccn2)CCC1c1ccc(F)c(C)c1 (centres undefined) | 0 | 0
CC1=CC(=NC(=NS(=O)(=O)c2ccc(C)cc2)c2ccccc2)C(C)=CC1=O | 59 | 0
O=C(CSc1ccc(-c2ccccn2)nn1)Nc1nc2ccccc2s1 | 89.2 | 0
CC(C)c1ccccc1NC(=O)Cc1csc(Nc2ncccn2)n1 | 0 | 0
Nc1ccc(-c2nc3ccccc3n2CCCOc2ccccc2)cc1 | 51 | 0
COc1cc(OC)cc(N2CCN(Cc3ccccc3)C(C)C2=O)c1 (centres undefined) | 0 | 0
CN1CCN(c2ccc(CNS(=O)(=O)c3ccc(-c4ccon4)s3)cc2)CC1 | - | 0
SMILES | mHTT-CaM PPI inh | Pf apPOL inh
CCN1c2cc(F)ccc2C(=O)NC12CCN(C(=O)c1ccc(Br)cc1)CC2 | 0 | 0
Cc1nn(C)c(C(=O)N2Cc3ccccc3C(=O)N2)c1[N+](=O)[O-] | 0 | 0
Cc1nnc(-c2ccc3ccn(CC(=O)Nc4ccccc4C)c3c2)o1 | 0 | 0
COCCNC(=O)NCCC1CCN(S(=O)(=O)c2ccc(C)cc2)CC1 | 55.4 | 0
Cc1cc(NS(=O)(=O)c2ccc(NC(=O)C3C(C=C(Cl)Cl)C3(C)C)cc2)nc(C)n1 (centres undefined) | 62 | 0
Cc1ccc([C@H]2C[C@@H](n3cc(C4CC4)nn3)[C@H](O)CN2CC2CCCCC2)cc1 | 0 | 0
COc1cccc(C2C3=C(Nc4ncnn42)c2ccccc2OC3c2ccc(Cl)cc2)c1 (centres undefined) | 0 | 0
C1=CC2C=CC1c1ccccc12 | - | 0
Cc1cc(S(=O)(=O)N=C2C=CC(=O)c3ccccc32)ccc1Cl | 90 | 0
Cc1ccc(C(=O)NC2CCN(c3ccccc3)C2=O)c(C)c1 (centres undefined) | 0 | 0
COc1ccc(NC(=O)c2cn3c(n2)CCCC3)c(C)c1 | 0 | 0
Oc1cccc(CNc2ccc(F)c(Cl)c2)c1 | 0 | 0
COc1ccc(CCS(=O)(=O)NCC(O)c2ccc(C(F)(F)F)cc2)cc1 (centres undefined) | 0 | 0
CC(C)Cn1cnc2c(-c3cccc(Cl)c3)csc2c1=O | 0 | 0
